# Assay outcomes deposited in PubChem BioAssay by National Center for Advancing Translational Sciences (NCATS).
# Pf growth 48h: P. falciparum growth inhibition at 48 hours (one generation). actives 5.9% (n = 310,000). P. falciparum luciferase growth in erythrocytes, 48 h. Potency, µM (highest dose often 28.7 µM), without a hit: at the highest dose activity change, negative = inhibition, actives largely listed as inhibitors; also: % is scaled to controls: 0 for no effect and ±100 for the full control effect
#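 Luciferase-expressing parasites in RBCs, 2% Hct / 0.1% parasitemia final; RPMI 1640 + 0.5% Albumax; 37 C, 5% CO2, one generation; luminescence read-out, lower signal = inhibition.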
# SARS PLpro yeast: SARS-CoV PLP inhibition in yeast; S. cerevisiae expressing SARS-CoV PLpro, growth rescue; Potency, µM (highest dose often 32.9 µM), inactives show top-dose activity, positive = growth rescue, most hits filed as activators; actives 0.19% (n = 330,000); calls by dose curve; also: 0% is about no effect; nearly all actives have a fitted effect of over 55% in size
# Pf growth 96h: P. falciparum growth inhibition at 96 hours; P. falciparum luciferase reporter growth, 96 h; AID 504834; actives 6.9% (n = 320,000); Potency, µM (doses to about 28.7 µM), for the others: at the highest dose activity change, negative = inhibition, most hits filed as inhibitors; also: % is scaled to controls: 0 for no effect and ±100 for the full control effect
#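 Two-generation exposure (96 h) targets delayed-death phenotype. Reporter parasites carrying integrated firefly luciferase, in red cells at 2% hematocrit and 0.05% parasitemia final, kept at 37 C, 5% CO2; luminescence loss indicates inhibition.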
# NS1 inh: inhibitors of influenza NS1 protein function; Potency, µM (titrated, usually from 46.1 µM), for the others: top-dose activity, positive = more growth; actives 0.4% (n = 270,000); AID 2326; calls by dose curve; also: actives are rising curves; nearly all actives have a fitted effect of over 50% in size
#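 Compounds were scored for reversing the slow growth caused by influenza A NS1 in S. cerevisiae, measured by optical density at 600 nm. Assay medium contained 2% galactose at pH 6.0; NS1-free yeast of the same strain were the positive control.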
# * hit, by the source's call; ? = inconclusive; nt = no result shown; [ ] = dose if it differs, or a comment. Sampled rows, rich in hits. Any-hit rate of the full collection: about 10%. Unless noted, calls follow the shape of the dose curve; as a rule, active = well fitted inhibition curve with a large enough effect; inconclusive = small, poorly fitted or top-dose-only effect, or another doubt; inactive = no such curve, though single readings can be large or run the other way. Potency is read from the fitted curve at half-maximal effect.
SMILES,Pf growth 48h,SARS PLpro yeast,Pf growth 96h,NS1 inh
Cc1ccc(C(=O)Nc2ccc(Br)c(C(F)(F)F)c2)cc1,?,-24%,12µM*,-77%
Cc1c(CC(=O)NCCCC(=O)O)c(=O)oc2cc3c(cc12)CCC(C)(C)O3,2.6µM*,1%,?,3%
COc1cc(Br)c(C(C)NC(=O)c2ccc(C)cc2)cc1OC (stereo not drawn),-18%,0%,?,-23%
Cc1ccccc1C(=O)Oc1ccccc1C(=O)N1CCOCC1,-13%,8%,8.3µM*,1%
COc1cc(Nc2ccccc2Cl)c([N+](=O)[O-])nc1[N+](=O)[O-],nt,6%,15µM*,6%
C=CCC[C@@H](Cc1ccc(F)cc1)C(=O)OC[C@@H](Cc1c[nH]c2ccccc12)NC(=O)[C@@H](CC=C)CC(=O)N[C@H](CO)Cc1ccccc1,nt,3%,nt,nt
COc1ccc(C(=O)Nc2ccc(Cn3ccnc3)cc2)cc1OC,34%,1%,10µM*,0%
C/C(=N\NC(=O)CCCNc1ccccc1)c1ccncc1,-2%,1%,?,-3%
CCCCOc1ccc(Br)cc1CSC(=N)N,4.7µM*,-15%,?,-5%
C[C@]12c3[nH]c4ccccc4c3CCN1C(=O)C(CC(=O)NCCN1CCOCC1)C[C@@H]2C(=O)N1CCCCC1 (stereo partly drawn),nt,4%,nt,nt
CC1CCCC(N2CCN(C(=O)c3ccc([N+](=O)[O-])cc3)CC2)C1 (stereo not drawn),-15%,-6%,?,12%
CC(C)CC1NC(=O)N(CC(=O)N2c3ccccc3NC(=O)C2(C)C)C1=O (stereo not drawn),142%,3%,-3%,-2%
Cc1sc(NC(=O)c2ccccc2)c(C(=O)NCCN(C)C)c1C,-5%,-1%,-8%,2%
COC(=O)[C@@H](NC(=O)N1CCC(Cc2ccccc2)CC1)C(C)C,-10%,0%,16%,-3%
COc1cccc(CN(C)Cc2nc(C3CC3)no2)c1,75%,0%,12µM*,-4%
COc1ccc(Nc2nc(OC)nc(N3CCOCC3)n2)cc1,-4%,-1%,-11%,-4%
CCc1ccc(-c2cc(C)no2)cc1S(=O)(=O)N1CCOc2ccccc21,8.3µM*,0%,?,19%
Cc1cc(C)cc(NC(=O)CSc2nc(=O)n(CCCN3CCOCC3)c3c2CCCC3)c1,0%,4%,?,nt
CCCN(C(=O)/C=C/c1ccc(S(=O)(=O)N(CC)CC)cc1)C1CCS(=O)(=O)C1 (stereo not drawn),nt,0%,nt,nt
Cc1ccc(S(=O)(=O)N2CCCC(C(=O)N(Cc3cccs3)C3CC3)C2)cc1 (stereo not drawn),5.2µM*,-11%,13µM*,-2%
CCOC(=O)[C@H]1[C@H]2COc3cc(OC)ccc3[C@@H]2N2C(=O)CN(Cc3ccc(OC)cc3)C(=O)[C@@]12C,12µM*,-5%,?,nt
Cc1cccc(-c2nc(Nc3ccc(N4CCOCC4)cc3)c3ccccc3n2)c1,9.3µM*,-48%,?,6%
N#CC1(NC(=O)COC(=O)c2nccnc2N)CCCCC1,-17%,2%,30%,nt
CCc1cc(C(c2ccncc2)N2CCN(C)CC2)c(NC(=O)c2ccccc2)s1 (stereo not drawn),13µM*,-26%,?,-4%
CCCOc1ccc(/C=N/NC(=O)c2nnn(-c3nonc3N)c2-c2cccs2)cc1OC,13µM*,3%,12µM*,-5%
SMILES,Pf growth 48h,SARS PLpro yeast,Pf growth 96h,NS1 inh
CN([C@@H](Cc1ccc(OS(=O)(=O)c2cccc3cnccc23)cc1)C(=O)N1CCN(c2ccccc2)CC1)S(=O)(=O)c1cccc2cnccc12,0.93µM*,4%,1µM*,?
Cc1cc(C)c(C(=O)COC(=O)C2CC3CCCC(C2)C3=O)c(C)c1 (stereo not drawn),?,-11%,-21%,nt
CCn1c(C)nnc1SCC(=O)NC1CCCC1,7%,-1%,9%,-9%
COc1ccc(CCNC(=O)CSc2nn(-c3ccccc3)c(=S)s2)cc1OC,10µM*,-18%,?,-2%
Cc1ccc(S(=O)(=O)Cc2ccc(C(=O)N3CCc4ccccc4C3)o2)cc1,nt,-5%,13µM*,-4%
COc1ccc(C(=O)NNC(=O)C(NC(=O)c2cc(OC)cc(OC)c2)C(C)C)cc1 (stereo not drawn),-28%,1%,13%,nt
Cc1[nH]c2ccc(C(=O)OC(C)C(=O)NC3CCCCC3C)cc2c1C (stereo not drawn),4.7µM*,6%,?,nt
Clc1cnc(N/N=C/c2ccncc2)c(Cl)c1,30%,0%,3%,-10%
CCOC(=O)c1cnc2c(-c3ccc(Cl)cc3)c(C)nn2c1N,8%,-6%,9.3µM*,7%
COC(=O)C1=C(C)N(C)C(C)=C(C(=O)OC)C1c1ccc(F)c(Br)c1,9.3µM*,-15%,-11%,-13%
COc1ccc(C(=O)C[n+]2cccc3cc(C)ccc32)cc1,15µM*,5%,?,4%
Cc1cc(C)c2c(n1)SCC(=O)N2CC(=O)Nc1ccc(F)cc1,9%,8%,-22%,-3%
COc1cc2nc(SCc3ccc(Cl)cc3Cl)n(Cc3cccs3)c(=N)c2cc1OC,?,-8%,13µM*,?
Cn1c(=O)c2c(nc(NC3CCCCC3)n2CC(O)COc2ccccc2)n(C)c1=O (stereo not drawn),10µM*,2%,14%,-35%
O=C(Nc1ccc(NC(=O)c2cc([N+](=O)[O-])ccc2N2CCOCC2)cc1)c1cccs1,-4%[5.75 µM],0%,-5%,nt
O=C(NCC1CCCCC1)c1cccc(S(=O)(=O)N2CCCC2)c1,10µM*,-3%,?,nt
O=S(=O)(c1ccc(OCC(O)CN2CCN(c3ccc(F)cc3)CC2)cc1)N1CCOCC1 (stereo not drawn),0%,3%,9.3µM*,-1%
Cc1cccc(-n2ccnc2SCC(=O)Nc2cccc(S(=O)(=O)NC3=NCCC3)c2)c1C,10µM*,-2%,-21%,nt
COc1cc(OC)c2c(=O)cc(-c3ccccc3)oc2c1,132%,-3%,174%,-10%
CCCCOC(=O)Nc1nc(C)c(C(=O)OCC)s1,nt,nt,1.5µM*,-55%
CN(CCOc1ccc(-c2ccn(S(=O)(=O)c3ccc(Cl)cc3)n2)cc1)c1ccccn1,10µM*,-2%,10µM*,25%
O=C(CSc1nc2nn(-c3ccccc3)c(=O)c-2c2n1CCCCC2)NCCc1ccccc1,?,0%,?,nt
C#CCOCCOCCOCCNc1nc(N2CCN(C(=O)[C@H](CC(N)=O)n3cc([C@@H](N)C(C)C)nn3)CC2)nc(N2CCN(C(=O)[C@H](CC(N)=O)n3cc([C@@H](N)C(C)C)nn3)CC2)n1,nt,9%,nt,nt
NC(=O)CC(NC(=O)Cc1ccc(Br)cc1)c1ccc(N2CCC(N3CCCCC3)CC2)c([N+](=O)[O-])c1 (stereo not drawn),11%,-2%,-15%,-8%
COc1ccc(N(C(=O)c2ccco2)C(C(=O)NC2CCCC2)c2ccc(N(C)C)cc2)cc1 (stereo not drawn),nt,-2%,nt,-8%
SMILES,Pf growth 48h,SARS PLpro yeast,Pf growth 96h,NS1 inh
COc1ccccc1N1C(=O)[C@@H]2[C@H](C1=O)[C@H](C(=O)c1ccc(OC(C)=O)cc1)N1N=CC=C[C@@H]21,-7%,0%,-15%,15%
CCN1C(=O)[C@H]2[C@@H](c3ccc(C)cc3)N3C(=O)N(c4cccc(F)c4)C(=O)[C@@]3(C)[C@H]2C1=O,35%,-3%,84%,6%
COc1ccc(C(=O)Nc2cc(Cl)ccc2N2CCOCC2)cc1S(=O)(=O)N1CCOCC1,10µM*,-3%,?,nt
c1ccc(CNc2nc(-c3ccccc3)nc3ccccc23)cc1,?,-15%,-91%,-144%
Cc1oc(-c2ccc(Cl)cc2)nc1CS(=O)CC(=O)NCc1ccccn1 (stereo not drawn),-22%,0%,?,27%
CC(=O)N/N=C/c1c(C)[nH]n(-c2ccccc2)c1=O,?,-3%,44%,nt
CC1CC(OC(=O)C2CCN(S(=O)(=O)c3ccc(F)cc3)CC2)C(=O)O1 (stereo not drawn),?,2%,13%,nt
